Rows were chosen to be rich in hits. Some 9.3% of all compounds tested hit in one or more screens of this group.
ELG1 DNA repair: blocks ELG1-dependent DNA repair in HEK293T cells | HEK293T ELG1-luciferase reporter, luminescence, 16 h; DNA damage induced by 5-fluorouridine | 330,000 tested, 2.3% active | Potency, µM (top dose mostly 46.1 µM), inactives show at the top dose activity change, negative = inhibition, usual class: inhibitors; further: on the % scale 0 is the no-effect control and ±100 the full control effect; nearly all actives have a fitted effect of over 55% in size
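Step one: seed 2,000 cells per well. Step two: pin-transfer compound or DMSO alongside 5-fluorouridine. Step three: incubate 16 hr, 37 °C, 5% CO2. Step four: add ONE-Glo, wait 30 min, read luminescence.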
NPC1 prom act: activators of NPC1 promoter. Huh7 NPC1 promoter luciferase reporter, 24 h. 320,000 tested, 2.4% active. Potency, µM (series often up to 9.22 µM), without a hit: at the top dose activation, most hits filed as activators. AID 485313; further: % of control where 0% means no effect; nearly all actives have a fitted effect of over 60% in size
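Readout is luciferase luminescence, reflecting NPC1 promoter activation in stably transfected Huh7 cells after 24 h compound exposure at 37 °C in reduced-serum medium with 10% FBS.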
Rab9 promoter act: Rab9 promoter activation; Huh7 Rab9 promoter-luciferase reporter, luminescence, 24 h; AID 485297; 320,000 tested, 2.8% active; Potency, µM (titrated, usually from 9.22 µM), for the others: at the top dose activation, negative = inhibition, actives largely listed as activators; further: % of control where 0% means no effect; nearly all actives have a fitted effect of over 60% in size
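Promoter activation is measured as luciferase luminescence in Huh7 cells stably transfected with a Rab9 promoter–luciferase construct, following 24 h compound exposure at 37 °C and 10 min reagent incubation at ambient temperature.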
SMN2 splice enh: increases expression of the SMN2 splice variant; HEK293 SMN2-luciferase splicing reporter, luminescence, 30-36 h; AID 1458; 210,000 tested, 2.8% active; Potency, µM (series often up to 46.1 µM), for inactives: top-dose activity change, positive = activation, most hits filed as activators; further: % of control where 0% means no effect; nearly all actives have a fitted effect of over 55% in size
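HEK293 cells carry an SMN2 minigene-luciferase reporter in which exon 7 inclusion puts luciferase in frame. Cells were seeded at 2000 cells/well, attached for 10-12 hours, then exposed to compounds for 30-36 hours at 37C before ONE-Glo luminescence.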
FLuc counter: firefly luciferase modulation, counter-screen for miR-21 project. purified FLuc, Km substrates, luminescence inhibition. P08659. 360,000 tested, 6.9% active. Potency, µM (series often up to 57.5 µM), inactives show at the top dose activity change, negative = inhibition, actives largely listed as inhibitors;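 further: plate controls were vehicle for no effect and reference inhibitor for full effect; nearly all actives have a fitted effect of over 55% in size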
Target sequence (P08659 whole entry, looked up): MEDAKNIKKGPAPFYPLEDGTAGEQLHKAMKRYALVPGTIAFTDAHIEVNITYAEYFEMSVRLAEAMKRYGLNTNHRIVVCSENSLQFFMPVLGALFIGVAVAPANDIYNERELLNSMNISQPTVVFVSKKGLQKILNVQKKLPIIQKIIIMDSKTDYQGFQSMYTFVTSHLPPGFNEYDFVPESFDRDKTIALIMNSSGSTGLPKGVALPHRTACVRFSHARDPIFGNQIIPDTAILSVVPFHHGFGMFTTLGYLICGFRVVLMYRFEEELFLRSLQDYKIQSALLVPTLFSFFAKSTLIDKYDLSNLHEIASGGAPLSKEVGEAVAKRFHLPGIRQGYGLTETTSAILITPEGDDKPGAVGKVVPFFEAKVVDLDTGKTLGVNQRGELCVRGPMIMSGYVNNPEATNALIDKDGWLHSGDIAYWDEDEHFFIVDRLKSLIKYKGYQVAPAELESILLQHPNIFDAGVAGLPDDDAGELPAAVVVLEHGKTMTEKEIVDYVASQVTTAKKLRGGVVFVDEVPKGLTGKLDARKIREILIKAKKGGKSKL
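Purified P. pyralis luciferase (10nM final) with 10uM D-luciferin and 10uM ATP (Km levels) in 50mM Tris acetate pH 7.5, 10mM Mg acetate, 0.01% Tween-20, 0.05% BSA; qHTS 6-point titration, ~60 µM downward; luminescence read.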
ELG1 genotoxic: inducers of genotoxicity in HEK293T ELG1-luciferase cells; HEK293T ELG1-luciferase reporter, luminescence, 16 h; Potency, µM (doses to about 46 µM), for inactives: top-dose activity change, positive = activation, hits mostly activators; 330,000 tested, 1.3% active; AID 504466; further: % of control where 0% means no effect; nearly all actives have a fitted effect of over 60% in size
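Screening used a luciferase reporter fused to human ELG1 in HEK293T cells. Luminescence was read on a CCD plate imager after 16 hr exposure and 30 min ONE-Glo incubation.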
Active calls of the source: *; [ ] = remark or other dose. The call rests on the fitted dose curve; in most records, active means well fitted curve in the direction sought with a large enough effect; inconclusive means small, poorly fitted or top-dose-only effect, or another doubt; inactive means no such curve, though single readings can be large; an effect the other way counts as inactive or inconclusive. Potency means the concentration at half of the fitted maximal effect.

For O=C(Cn1cnc2c(cnn2-c2ccc(F)cc2)c1=O)N1CCN(c2ccccc2F)CC1 the results were ELG1 DNA repair 18.4µM*, NPC1 prom act -2.7%, Rab9 promoter act -7.2%, SMN2 splice enh -59.8%, FLuc counter 1.9% and ELG1 genotoxic -4.4%.
COc1ccc(C)cc1Nc1nc(N)c2cc(OC)c(OC)cc2n1 was read as ELG1 DNA repair 5.1%, NPC1 prom act 2.2%, Rab9 promoter act -0.8%, SMN2 splice enh 1.9%, FLuc counter inconclusive and ELG1 genotoxic 15.5%.
For CC(NC(=O)C12CC3CC(CC(C3)C1)C2)C(=O)N/N=C/C1=C(N2CCOCC2)C(=C\c2cccc([N+](=O)[O-])c2)/CC1 (stereo unspecified) the results were ELG1 DNA repair 6.51µM*, NPC1 prom act -3.7%, Rab9 promoter act -2.6%, SMN2 splice enh -0.2%, FLuc counter 0.7% and ELG1 genotoxic -3.1%.
COc1cc(OC)c(NC(=O)CCCn2nc(C)c3sc4ccccc4c3c2=O)cc1Cl was read as FLuc counter 13.5µM*.
Cc1cc(-c2ccc(N=Nc3cc(S(=O)(=O)O)c4ccccc4c3N)c(C)c2)ccc1N=Nc1cc(S(=O)(=O)O)c2ccccc2c1N was read as SMN2 splice enh -2.0%.
For CC1CC(C)CN(c2ncnc3c2cnn3-c2ccc(Cl)cc2)C1 (stereo unspecified) the results were ELG1 DNA repair inconclusive, NPC1 prom act 2µM*, Rab9 promoter act 0.708µM*, SMN2 splice enh -81.0%, FLuc counter 2.13µM* and ELG1 genotoxic inconclusive.
Cc1cnn(-c2cc(N/N=C/c3ccccc3F)ncn2)c1 was read as ELG1 DNA repair inconclusive, NPC1 prom act 22.7%, Rab9 promoter act 20.5%, SMN2 splice enh -5.9%, FLuc counter -8.3% and ELG1 genotoxic inconclusive.
Screening O=C(Nc1cccc(-c2nnc(-c3ccco3)o2)c1)c1ccccc1 returned ELG1 DNA repair -25.8%, NPC1 prom act -1.3%, Rab9 promoter act -4.1%, SMN2 splice enh -5.3%, FLuc counter inconclusive and ELG1 genotoxic -10.6%.
CC(C)Cc1nnc(NC(=O)c2ccc3c(c2)OCCO3)s1 was read as ELG1 DNA repair inconclusive, NPC1 prom act 2µM*, Rab9 promoter act 0.631µM*, FLuc counter 1.9µM* and ELG1 genotoxic inconclusive.
For C=CCOc1cccc(C(=O)N2CCC(CCC(=O)NC3CC3)CC2)c1 the results were ELG1 DNA repair -0.2%, NPC1 prom act -5.2%, Rab9 promoter act -0.3%, FLuc counter 0.4% and ELG1 genotoxic -3.5%.
O=C(N/N=C/c1cc(Br)c(O)c(Br)c1)c1cc2c(ccc3ccccc32)o1 was read as ELG1 DNA repair -4.9%, NPC1 prom act 1.2%, Rab9 promoter act 0.2%, FLuc counter 3.01µM* and ELG1 genotoxic -0.5%.
CCNc1nc2c(c(=O)[nH]c(=O)n2C)n1Cc1ccc(F)cc1 was read as ELG1 DNA repair inconclusive, NPC1 prom act -0.4%, Rab9 promoter act -1.6%, SMN2 splice enh inconclusive, FLuc counter 1.8% and ELG1 genotoxic 23.1µM*.
For O=C(c1cc(-c2ccc(Cl)cc2)on1)N1CCN(c2ccc(F)cc2)CC1 the results were ELG1 DNA repair 11.0%, NPC1 prom act -0.2%, Rab9 promoter act -1.0%, FLuc counter -1.6% and ELG1 genotoxic -1.4%.
`COc1ccc(NC(=O)/C=C/c2cccc(C(F)(F)F)c2)cn1` gave ELG1 DNA repair 18.3µM*, NPC1 prom act -1.7%, Rab9 promoter act -1.3%, FLuc counter inconclusive and ELG1 genotoxic -22.2%.
S=c1[nH]ncn1/N=C/c1ccc(N2CCOCC2)cc1 was read as ELG1 DNA repair inconclusive, NPC1 prom act 3.98µM*, Rab9 promoter act 4.47µM*, SMN2 splice enh 12.6µM*, FLuc counter 7.57µM* and ELG1 genotoxic 16.4µM*.
For COC(=O)CC1(C(=O)OC)Oc2ccc(Br)cc2C(=O)N1c1cccc(Cl)c1Cl (stereo unspecified) the results were ELG1 DNA repair inconclusive, NPC1 prom act -2.5%, Rab9 promoter act -6.5%, FLuc counter 1.5% and ELG1 genotoxic -6.7%.
For O=C(NCCCN1CCOCC1)c1cc(-c2ccc(F)cc2)no1 the results were ELG1 DNA repair 13.7%, NPC1 prom act 0.9%, Rab9 promoter act 21.7%, FLuc counter 1.5% and ELG1 genotoxic -0.6%[9.26 µM].
For O=C(Nc1ccc(OC(F)(F)F)cc1)C1=NCCN1 the results were ELG1 DNA repair inconclusive, NPC1 prom act inconclusive, Rab9 promoter act 2.0%, SMN2 splice enh 2.3%, FLuc counter 6.75µM* and ELG1 genotoxic 10.3%.
For Cc1cc(C(=O)CSc2nc3ccc(Cl)cc3[nH]2)c(C)n1C the results were ELG1 DNA repair -8.7%, NPC1 prom act -1.5%, Rab9 promoter act 0.7%, SMN2 splice enh 19.2%, FLuc counter -16.7% and ELG1 genotoxic -0.2%.
COc1ccccc1N=C1NC(=O)/C(=C/c2ccc(N(C)C)cc2)S1 was read as ELG1 DNA repair inconclusive, NPC1 prom act -10.7%, Rab9 promoter act 4.1%, FLuc counter 1.07µM* and ELG1 genotoxic inconclusive.
`N=C1C(c2nc3ccccc3[nH]2)=C(O)CN1C1CCCCC1` gave ELG1 DNA repair inconclusive, NPC1 prom act 3.16µM*, Rab9 promoter act 2µM*, FLuc counter inconclusive and ELG1 genotoxic inconclusive.
COc1cc(/C=N/Nc2ccccc2C(F)(F)F)ccc1O was read as ELG1 DNA repair inconclusive, NPC1 prom act 9.6%, Rab9 promoter act inconclusive, FLuc counter 13.5µM* and ELG1 genotoxic 17.9%.
`O=c1oc(CCCO)cc2ccc(C#CC3(O)CCCCC3)cc12` gave ELG1 DNA repair inconclusive, NPC1 prom act 10.7%, Rab9 promoter act -1.3%, FLuc counter inconclusive and ELG1 genotoxic 11.8%.
CCN(CC(=O)Nc1ccc(NC(C)=O)cc1)C(=O)/C=C/c1c(C)nn(-c2ccc(F)cc2)c1C was read as ELG1 DNA repair 8.2µM*, NPC1 prom act 2.6%, Rab9 promoter act 3.7%, FLuc counter -0.8% and ELG1 genotoxic -8.9%.
For N#CCCN(Cc1cccs1)C(=O)Nc1ccc(F)cc1 the results were ELG1 DNA repair -3.7%, NPC1 prom act 2.1%, Rab9 promoter act -4.5%, FLuc counter 3.9% and ELG1 genotoxic -0.9%.
`CS(=O)(=O)Nc1cccc(C2=NN(C(=O)c3cccc([N+](=O)[O-])c3)C(c3cccs3)C2)c1` (stereo unspecified) gave ELG1 DNA repair 13µM*, NPC1 prom act 0.3%, Rab9 promoter act -1.3%, FLuc counter 1.5% and ELG1 genotoxic -3.4%.
Screening COc1ccc(C(=O)c2sc3nc(-c4ccccc4)ccc3c2N)cc1 returned ELG1 DNA repair 3.4%, NPC1 prom act -3.3%, Rab9 promoter act -10.2%, SMN2 splice enh -1.5%, FLuc counter -17.7% and ELG1 genotoxic -0.4%.
COc1ccc([C@H]2CC(=O)C=C(c3ccc(Cl)c(C(F)(F)F)c3)C2)cc1OC was read as ELG1 DNA repair inconclusive, NPC1 prom act -0.4%, Rab9 promoter act -16.2%, FLuc counter 0.4% and ELG1 genotoxic -6.5%.
